Data published in PubChem BioAssay.
Calls of active or inactive are those of the source. How the calls were made is not given here.

Biological target: Pantothenate synthetase (Mycobacterium tuberculosis (strain ATCC 25618 / H37Rv)) (UniProt P9WIL5)
Test: Coupled enzyme confirmation of inhibitors against recombinant Mtb PanC (AID 375);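 further: 0% = full reaction with vehicle and 100% = no enzyme background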
Conditions: coupled enzyme assay; at 10 µM, active compounds read high

Sequence of Pantothenate synthetase (Mycobacterium tuberculosis (strain ATCC 25618 / H37Rv)) (P9WIL5 whole entry, looked up): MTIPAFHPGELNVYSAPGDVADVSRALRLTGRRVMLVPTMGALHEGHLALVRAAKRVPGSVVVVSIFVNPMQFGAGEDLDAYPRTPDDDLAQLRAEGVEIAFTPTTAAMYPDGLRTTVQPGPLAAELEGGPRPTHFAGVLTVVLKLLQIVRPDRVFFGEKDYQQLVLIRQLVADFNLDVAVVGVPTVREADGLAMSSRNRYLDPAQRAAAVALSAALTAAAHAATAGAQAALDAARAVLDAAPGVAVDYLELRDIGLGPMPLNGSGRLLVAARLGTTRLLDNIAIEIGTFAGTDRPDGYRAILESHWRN

| SMILES | inhibition |
| --- | --- |
| CCOc1ccc(NC(=O)CSc2nnc(COc3c(C)cccc3C)o2)cc1 | 1% (inactive) |
| Cc1cccc(CS(=O)(=O)Cc2ccc(C(=O)NCC3CCCO3)o2)c1 (stereo not given) | 0% (inactive) |
| CSc1ccc(S(=O)(=O)Nc2cccc(F)c2)cc1 | 0% (inactive) |
| Cc1cccc(C)c1OCC(=O)Nc1cccc(NC(=O)c2ccco2)c1 | 12% (inactive) |
| O=C(CN1CCCN(S(=O)(=O)c2ccc(F)cc2)CC1)Nc1ccccc1Br | 5% (inactive) |
| COc1ccc(C)cc1NC(=O)C1CCN(S(=O)(=O)c2cccc3cccnc23)CC1 | 19% (inactive) |
| CCOc1ncccc1C(=O)Nc1ccc(Cl)cc1 | 2% (inactive) |
| CCc1nnc(NC(=O)NCN2C(=O)C3C4C=CC(C4)C3C2=O)s1 (stereo not given) | 0% (inactive) |
| O=C(O)c1oc2ccccc2c1-n1cccc1 | 6% (inactive) |
| Cn1c(=O)[nH]c(=O)c2c1nc(N(CCO)Cc1ccccc1)n2Cc1ccccc1Cl | 4% (inactive) |
| COc1ccc(NC(=O)N2CCC(O)(c3cccnc3)CC2)c(OC)c1 | 3% (inactive) |
| COc1ccc(NC(=O)C(C)Oc2ccc(/C(C)=N\O)cc2)cc1 (stereo not given) | 0% (inactive) |
| CN(C)CCNc1oc(-c2ccccc2F)nc1C#N | 1% (inactive) |
| CCN(CC(=O)NC1CCS(=O)(=O)C1)C(=O)C(c1ccccc1)c1ccccc1 (stereo not given) | 1% (inactive) |
| O=C(O)CC1NC(=O)N(c2ccccc2)C1=O (stereo not given) | 0% (inactive) |
| CCS(=O)(=O)c1nc2ccccc2n1CC(=O)N1CCOCC1 | 0% (inactive) |
| Cc1nc(Sc2cccn2C)c(C(F)(F)F)c(=O)[nH]1 | 0% (inactive) |
| CCOC(=O)c1c(NC(=O)c2cccs2)sc(C)c1C | 0% (inactive) |
| CN(C)c1ccc(O)c2c1CC1CC3[C@@H](N(C)C)C(=O)C(C(N)=O)=C(O)[C@]3(O)C(=O)C1=C2O (stereo not given in full) | 0% (inactive) |
| C=C(CC)C(=O)c1ccc(OCC(=O)O)c(Cl)c1Cl | 0% (inactive) |

| SMILES | inhibition |
| --- | --- |
| Cn1c(=O)oc2cc(S(=O)(=O)N3CCC(C(=O)Nc4ccc(OC(F)(F)F)cc4)CC3)ccc21 | 0% (inactive) |
| c1ccc(-c2cc(N3CCCCC3)ncn2)cc1 | 0% (inactive) |
| COc1cccc(N(C(=O)c2ccco2)C(C(=O)NC2CCCC2)c2ccc(N(C)C)cc2)c1 (stereo not given) | 0% (inactive) |
| CCOC(=O)c1cccc(NC(=O)CNS(=O)(=O)c2cccs2)c1 | 0% (inactive) |
| Cc1nc2sc(C#N)c(N)c2c2c1CCCC2 | 2% (inactive) |
| C=CCn1c(SCC2=C(C(=O)OCC)C(C)NC(=O)N2)nnc1C1CCCCC1 (stereo not given) | 0% (inactive) |
| C=CCn1c(SCC(=O)NC23CC4CC(CC(C4)C2)C3)nc(O)cc1=O | 0% (inactive) |
| CCN1C(=O)c2cccc3c(NC(=O)c4ccc5c(c4)OCCO5)ccc1c23 | 0% (inactive) |
| Cn1c(-c2ccc(F)cc2)cnc1NCc1ccccc1 | 0% (inactive) |
| O=c1c2cc3ccccc3n2cnn1Cc1ccccc1F | 0% (inactive) |
| O=C(Nc1ccccc1)N(Cc1cccnc1)Cc1ccco1 | 0% (inactive) |
| O=C(C1CCCN(S(=O)(=O)c2cccs2)C1)N1CCc2ccccc2C1 (stereo not given) | 9% (inactive) |
| O=C(c1ccccc1Br)N1CCN(c2ccccc2)CC1 | 8% (inactive) |
| Nc1nc(CSc2nc3ccccc3[nH]2)nc(N2CCOCC2)n1 | 4% (inactive) |
| COc1ccc(Cn2nnnc2C(c2ccncc2)N2CCOCC2)cc1 (stereo not given) | 0% (inactive) |
| COc1ccc(C)cc1NC(=O)CNC(=O)Cn1ccc2ccccc2c1=O | 5% (inactive) |
| CCN1CCN(CCCNC(=O)c2cn(CCOC)c(=O)c3c2c2ccccc2n3C)CC1 | 0% (inactive) |
| CN(C)c1nc(OCCOC(=O)Nc2ccc(Cl)cc2Cl)nc(N(C)C)n1 | 0% (inactive) |
| COc1ccc2nc(S(=O)Cc3ncc(C)c(OC)c3C)[nH]c2c1 (stereo not given) | 4% (inactive) |
| COc1ccc(N(C)C(=O)CCS(=O)(=O)c2cccc3nonc23)c(OC)c1 | 0% (inactive) |
